Active and inactive are the calls of the source. Unless noted, no rule for the calls is given here.

Consider eight compounds from PubChem BioAssay.

The subject of assay [1] is Wnt5a (protein binding on small-molecule microarray). The assay can be described thus: small molecules binding Wnt5a protein – biophysical, small-molecule microarray, 635/667 nm fluorescence, primary screen (AID 1142).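 Also: fluorescence read at 667 nm with signal to noise per printed feature.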 The settings on record: 635 nm fluorescence, higher = more signal.
Assay [2] can be described thus: ATP-based viability of Huh7 replicon cells – cell-based, CellTiter-Glo luminescence, basal, 48 h, cytotoxicity control for HCV replication inhibitor project, primary screen (AID 1143).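 Also: Huh7 hepatoma cells carrying a hepatitis C replication reporter with no stimulus; test concentration not given here.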 The settings on record: higher = more signal, called active from +8 up or from −8 down.
Assay [3] in a line: Pseudomonas biofilm growth suppression – PAO1 strain, BacTiter-Glo luminescence, LB-PBS, primary screen (AID 1144). Particulars: P. aeruginosa PAO1 biofilm, 12 h, higher = more signal.
A short description of assay [4]: basal CRE-LacZ reporter activity in PC12 – cell-based, unstimulated, primary screen (AID 1145). The settings on record: no forskolin, luminescence, 4.5 h, higher = more signal, called active from +8 up or from −8 down.
Assay [5] can be described thus: forskolin-driven CRE-LacZ activity in PC12 – cell-based, CRE-LacZ reporter, forskolin-stimulated, primary screen (AID 1146).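 Also: PC12 cells with 6xCRE LacZ reporter stimulated by forskolin 10 µM; beta-galactosidase reporter signal reflecting CREB driven transcription.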 The settings on record: luminescence, 4.5 h, higher = more signal, called active from +8 up or from −8 down.
In assay [6] the target is Streptavidin (Streptomyces avidinii) (UniProt P22629). The assay can be described thus: compounds binding control protein streptavidin – biophysical, small-molecule microarray, 635/667 nm fluorescence, artefact control for SMM compound annotation, primary screen (AID 1147).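 Also: signal reflects streptavidin binding to arrayed compounds as a control protein.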 Particulars: higher = more signal.
Assay [7] can be described thus: probe aInhba binding on compound microarray – biochemical, small-molecule microarray, 635/667 nm fluorescence, primary screen (AID 1148).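 Also: score merges 667nm spot fluorescence with signal-to-noise for antibody binding to printed compounds.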 Particulars: higher = more signal.
The target of assay [8] is Torsin-1A (Homo sapiens) (UniProt O14656). Kind of assay: TOR1A wild-type binding on microarray – cell lysate, small-molecule microarray, lysate, 635/667 nm, primary screen (AID 1149). The settings on record: COS7 hTOR1A-WT lysate, 635 nm fluorescence, higher = more signal.
For assay [9] the target is unchanged. Kind of assay: torsin A mutant lysate binding on microarrays – cell lysate, small-molecule microarray, COS7 lysate, 635/667 nm fluorescence, primary screen (AID 1150).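 Also: score pools 667 nm emission and signal to noise measuring lysate protein binding.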 The settings on record: COS7 hTOR1A mutant lysate, 635 nm fluorescence, higher = more signal.
Assay [10] deals with Sonic hedgehog protein (Shh). Kind of assay: Sonic hedgehog microarray binding compounds – biochemical, small-molecule microarray, 635/667 nm fluorescence, primary screen (AID 1151).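 Also: Shh protein binding to compounds spotted on small-molecule microarray slides; score combines spot fluorescence intensity with signal-to-noise across triplicate slides.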 The settings on record: 635 nm fluorescence, higher = more signal.

Chain of Streptavidin (Streptomyces avidinii) (P22629 whole entry, looked up): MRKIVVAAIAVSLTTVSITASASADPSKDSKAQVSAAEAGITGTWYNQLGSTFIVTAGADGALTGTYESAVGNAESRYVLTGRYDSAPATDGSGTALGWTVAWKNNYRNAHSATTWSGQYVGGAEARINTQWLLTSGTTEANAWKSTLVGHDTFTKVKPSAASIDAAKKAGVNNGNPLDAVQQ
Chain of Torsin-1A (Homo sapiens) (O14656 whole entry, looked up): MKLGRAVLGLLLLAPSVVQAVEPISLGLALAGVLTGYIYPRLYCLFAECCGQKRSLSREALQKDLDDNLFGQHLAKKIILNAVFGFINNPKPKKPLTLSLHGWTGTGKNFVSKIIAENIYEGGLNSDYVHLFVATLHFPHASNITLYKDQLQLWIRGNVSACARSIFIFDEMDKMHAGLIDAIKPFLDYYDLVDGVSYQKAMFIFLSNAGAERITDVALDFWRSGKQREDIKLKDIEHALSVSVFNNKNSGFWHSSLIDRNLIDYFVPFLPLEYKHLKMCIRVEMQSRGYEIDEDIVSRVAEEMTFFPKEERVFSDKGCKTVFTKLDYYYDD

In the case of `CCOC(=O)C1=CC[C@@H](c2ccccc2)N(S(=O)(=O)c2ccc(C)cc2)[C@H]1c1ccc(C#N)cc1`, the composite z-score was 0.344 in assay [1]; 1.31 in assay [6]; 0.066 in assay [7]; -0.0412 in the assay with Torsin-1A (Homo sapiens) [8]; 0.389 with Torsin-1A (Homo sapiens) [9]; -0.428 in assay [10]. Besides, the z-score in [2] is -2.07 (inactive); in assay [3], 0.742 (inactive); in assay [4] it was 1.42 (inactive); in assay [5] it was 0.0633 (inactive).

On to `O=C1C2C=CC(C(O)c3ccccn3)N(Nc3ccccc3F)C2C(=O)N1c1ccccc1` (stereo not given), for which the composite z-score in [1] is -0.0672; in assay [6] it was 0.429; in assay [7], -0.0986; in the assay with Torsin-1A (Homo sapiens) [8], 0.456; with Torsin-1A (Homo sapiens) [9], 0.432; in [10], -0.461. Further, the z-score was 0.894 (inactive) in assay [2], -0.62 (inactive) in assay [3], -0.708 (inactive) in [4] and 0.901 (inactive) in assay [5].

As to `COc1cc2c(cc1O)C(c1ccc(CN3CCCC3)cc1)N(Cc1sc3ccccc3c1Cl)CC2` (stereo not given), the composite z-score is 0.0746 in assay [1]; 0.706 in assay [6]; -0.292 in assay [7]; 0.834 in the assay with Torsin-1A (Homo sapiens) [8]; 0.309 in the assay with Torsin-1A (Homo sapiens) [9]; 0.436 in assay [10]. The z-score is -3.63 (inactive) in assay [2], -0.0323 (inactive) in assay [3], 0.416 (inactive) in assay [4] and 0.821 (inactive) in assay [5].

With `Cc1ccc(N2C(=O)c3ccccc3[C@@H](C(=O)NC(C)C)[C@@H]2c2ccc(CO)cc2)nc1`, the composite z-score in assay [1] was 0.635; in assay [6] it was -0.896; in assay [7], -0.104; in the assay with Torsin-1A (Homo sapiens) [8] it was -1.73; with Torsin-1A (Homo sapiens) [9] it was 2.08; in assay [10] it was -0.473. Also, the z-score in [2] is -2.73 (inactive); in assay [3] it was -1.83 (inactive); in [4] it was 0.351 (inactive); in assay [5], 0.807 (inactive).

As for `COC(=O)[C@@]1(Cc2ccc(F)cc2)[C@H]2c3cc(C(=O)N(C)C)n(CCCNc4ccc(C(F)(F)F)cc4Cl)c3C[C@H]2CN1C(=O)c1ccccc1`, the composite z-score in assay [1] was 0.72; in assay [6] it was 1.8; in [7], 0.572; with Torsin-1A (Homo sapiens) [8], -0.335; with Torsin-1A (Homo sapiens) [9] it was 0.547; in assay [10], -0.576. The z-score in assay [2] was -3.53 (inactive); in assay [3] it was -0.119 (inactive); in assay [4] it was -0.379 (inactive); in assay [5], 0.607 (inactive).

`CCOC(=O)C[C@H]1[C@H](OC(=O)c2ccccc2-c2ccccc2)[C@@H](NC(=O)c2ccc(-c3ccccc3)cc2)c2cc(OCCCO)ccc2N1C(=O)c1ccccc1`: the composite z-score in [1] is 0.0187; in assay [6], 0.236; in assay [7] it was 0.0569; in the assay with Torsin-1A (Homo sapiens) [8], -0.29; with Torsin-1A (Homo sapiens) [9] it was 0.272; in assay [10] it was 0.684. Also, the z-score in assay [2] is -0.134 (inactive); in [3], 0.945 (inactive); in assay [4], 3.85 (inactive); in assay [5] it was -1.14 (inactive).

Take `Cc1ccc(S[C@]2(C(=O)NCCCN(C)C)CC(=O)N(C(C)C)[C@@H]2c2ccc(CO)cc2I)cc1`: the composite z-score is -0.331 in assay [1]; -0.199 in assay [6]; -0.0986 in assay [7]; -1.59 with Torsin-1A (Homo sapiens) [8]; -0.729 with Torsin-1A (Homo sapiens) [9]; 0.0632 in assay [10]. Further, the z-score was -2.21 (inactive) in assay [2], -0.985 (inactive) in assay [3], -0.114 (inactive) in assay [4] and 0.561 (inactive) in assay [5].

Turning to `COCCOC(=O)N1C(=O)[C@@]2(c3ccccc31)[C@H](c1ccc(O)cc1)N1[C@H](c3ccccc3)[C@H](c3ccccc3)OC(=O)[C@H]1[C@@H]2C(N)=O`, the composite z-score in assay [1] is -0.235; in assay [6], -0.516; in assay [7], -0.128; with Torsin-1A (Homo sapiens) [8] it was -1.04; with Torsin-1A (Homo sapiens) [9], 0.619; in assay [10], -0.218. The z-score in assay [2] was -1.34 (inactive); in assay [3] it was 0.0439 (inactive); in [4] it was 0.208 (inactive); in [5], 1.88 (inactive).
